In PubChem BioAssay one finds composite z-score and z-score data, which are given here for eight compounds.

The source made the active and inactive calls. Unless noted, how the calls were made is not given here.

Experiment [1] deals with Wnt5a (protein binding on small-molecule microarray). Briefly: Wnt5a binders on small-molecule microarray, primary screen, biophysical, 635/667 nm fluorescence (AID 1142).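 Further: fluorescence read at 667 nm with signal to noise per printed feature.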 To be noted: 635 nm fluorescence, higher = more signal.
A short description of experiment [2]: cell viability in Huh7 cells, primary screen, cytotoxicity control for HCV replication inhibitor project, CellTiter-Glo luminescence, basal, 48 h (AID 1143).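 Further: Huh7 hepatoma cells carrying a hepatitis C replication reporter with no stimulus; test concentration not given here.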 To be noted: Huh7 HCV replicon, higher = more signal, called active from +8 up or from −8 down. A general note: In ATP-based viability assays light output follows the ATP content of the culture.
Experiment [3] can be described thus: P. aeruginosa biofilm formation inhibitors, primary screen, PAO1 strain, BacTiter-Glo luminescence, LB-PBS (AID 1144). To be noted: 12 h, higher = more signal.
The nature of experiment [4]: CREB reporter modulators without forskolin, primary screen, cell-based, PC12, CRE-LacZ reporter, unstimulated (AID 1145). The settings on record: no forskolin, luminescence, 4.5 h, higher = more signal, called active from +8 up or from −8 down.
Experiment [5] can be described thus: CREB reporter modulators under forskolin, primary screen, cell-based, PC12, CRE-LacZ reporter, forskolin-stimulated (AID 1146).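 Further: PC12 cells with 6xCRE LacZ reporter stimulated by forskolin 10 µM; beta-galactosidase reporter signal reflecting CREB driven transcription.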 To be noted: luminescence, 4.5 h, higher = more signal, called active from +8 up or from −8 down.
Experiment [6] has as its target Streptavidin (Streptomyces avidinii) (UniProt P22629). Briefly: streptavidin binders on small-molecule microarray, primary screen, artefact control for SMM compound annotation, biophysical, 635/667 nm fluorescence (AID 1147).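 Further: signal reflects streptavidin binding to arrayed compounds as a control protein.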 The settings on record: streptavidin binding, higher = more signal.
The nature of experiment [7]: small-molecule binders of probe aInhba, primary screen, biochemical, small-molecule microarray, 635/667 nm fluorescence (AID 1148).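 Further: score merges 667nm spot fluorescence with signal-to-noise for antibody binding to printed compounds.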 The settings on record: higher = more signal.
The target in experiment [8] is Torsin-1A (Homo sapiens) (UniProt O14656). Briefly: torsin A binders from cell lysate, primary screen, small-molecule microarray, wild-type, 635/667 nm (AID 1149). The settings on record: COS7 hTOR1A-WT lysate, 635 nm fluorescence, higher = more signal.
The target is the same in experiment [9]. Nature of the experiment: small-molecule binders of mutant TOR1A in lysate, primary screen, cell lysate, small-molecule microarray, COS7 lysate, 635/667 nm fluorescence (AID 1150).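 Further: score pools 667 nm emission and signal to noise measuring lysate protein binding.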 To be noted: COS7 hTOR1A mutant lysate, 635 nm fluorescence, higher = more signal.
The test system of experiment [10] is Sonic hedgehog protein (Shh). Briefly: small-molecule binders of Shh protein, primary screen, biochemical, small-molecule microarray, 635/667 nm fluorescence (AID 1151).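 Further: Shh protein binding to compounds spotted on small-molecule microarray slides; score combines spot fluorescence intensity with signal-to-noise across triplicate slides.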 To be noted: small-molecule microarray binding, 635 nm fluorescence; higher = more signal.
Experiment [11] in a line: E. coli DRC41 culture turbidity changes, primary screen, E. coli filamentation inducer project, strain DRC41, OD650, 48 h (AID 1152).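 Further: E. coli MC1000 strain DRC41 lacking acrAB efflux pump and sulA.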 The settings on record: E. coli DRC41 (acrAB sulA), higher = more signal, called active from +8 up or from −8 down.
Experiment [12] is described as follows: small-molecule binders of probe aLefty1, primary screen, biochemical, small-molecule microarray, 635/667 nm fluorescence (AID 1153).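 Further: score merges spot fluorescence with signal-to-noise ratio from the scanned slide images.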 To be noted: higher = more signal.
Experiment [13] can be described thus: PSAC antagonists in infected red cells, primary screen, cell-based, P. falciparum Indochina, OD700, 1 h (AID 1154). The settings on record: P. falciparum Indochina infected RBC osmotic lysis, higher = more signal, called active from +8 up or from −8 down.
Experiment [14] in a line: PSAC antagonists in infected red cells, primary screen, cell-based, P. falciparum Indochina, OD700, 2 h (AID 1155).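 Further: lysis reports solute entry through the parasite surface anion channel PSAC; channel blockers reduce lysis of infected cells.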 The settings on record: P. falciparum Indochina infected erythrocytes, osmotic lysis OD700; higher = more signal, called active from +8 up or from −8 down.
The nature of experiment [15]: osmotic lysis modulators in infected erythrocytes, primary screen, PSAC antagonist project, cell-based, P. falciparum Indochina, OD700, 3 h (AID 1156). The settings on record: higher = more signal, called active from +8 up or from −8 down.
Experiment [16] in a line: PSAC antagonists in infected red cells, primary screen, cell-based, P. falciparum Indochina, OD700, 18 h (AID 1157). To be noted: P. falciparum Indochina infected erythrocytes, osmotic lysis OD700, 18 h; higher = more signal, called active from +8 up or from −8 down.
Experiment [17] in a line: modulators of S6 phosphorylation in cells, primary screen, cell-based, A549, cytoblot, luminescence, serum-stimulated (AID 1158).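 Further: serum-stimulated A549 lung adenocarcinoma cells; signal is phosphorylated S6 detected by cytoblot immunostaining with HRP secondary.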 The settings on record: A549 phospho-S6 cytoblot, 5 h, higher = more signal.
The target in experiment [18] is NADPH oxidase 2 (Homo sapiens) (UniProt P04839). Nature of the experiment: NOX2-dependent H2O2 signal modulators, primary screen, NOX inhibitor project, cell-based, HEK293-NOX2, PMA-stimulated, Amplex Red fluorescence (AID 1159). Further: test concentration not given here. The settings on record: 45 min, higher = more signal, called active from +8 up or from −8 down.
The target of experiment [19] is NADPH oxidase 4 (Homo sapiens) (UniProt Q9NPH5). Briefly: NOX4-dependent H2O2 signal modulators, primary screen, NOX inhibitor project, cell-based, HEK293-NOX4, tetracycline-induced, Amplex Red fluorescence (AID 1160). The settings on record: 45 min, higher = more signal, called active from +8 up or from −8 down.
Experiment [20] has as its target NADPH oxidase 5 (Homo sapiens) (UniProt Q96PH1). Nature of the experiment: NOX5-dependent H2O2 signal modulators, primary screen, NOX inhibitor project, cell-based, HEK293-NOX5, Amplex Red fluorescence (AID 1161). The settings on record: HEK293-NOX5, ionomycin, 45 min, higher = more signal.

Sequence of NADPH oxidase 2 (Homo sapiens) (P04839 whole entry, looked up): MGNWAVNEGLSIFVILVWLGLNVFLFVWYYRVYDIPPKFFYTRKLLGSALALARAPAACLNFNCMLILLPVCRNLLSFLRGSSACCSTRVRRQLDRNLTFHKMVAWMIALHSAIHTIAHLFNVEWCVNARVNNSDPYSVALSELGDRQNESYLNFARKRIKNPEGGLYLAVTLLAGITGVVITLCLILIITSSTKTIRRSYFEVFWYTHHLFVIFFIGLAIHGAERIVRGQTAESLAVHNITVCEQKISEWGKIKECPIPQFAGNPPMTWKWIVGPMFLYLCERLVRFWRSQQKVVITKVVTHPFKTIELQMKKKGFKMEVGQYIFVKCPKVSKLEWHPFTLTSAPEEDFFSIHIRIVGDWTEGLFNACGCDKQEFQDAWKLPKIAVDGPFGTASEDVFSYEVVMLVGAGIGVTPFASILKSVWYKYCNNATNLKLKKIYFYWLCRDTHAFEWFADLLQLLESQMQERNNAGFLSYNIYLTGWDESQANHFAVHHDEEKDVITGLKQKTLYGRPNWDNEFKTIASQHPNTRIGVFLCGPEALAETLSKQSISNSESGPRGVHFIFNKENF
Sequence of NADPH oxidase 4 (Homo sapiens) (Q9NPH5 whole entry, looked up): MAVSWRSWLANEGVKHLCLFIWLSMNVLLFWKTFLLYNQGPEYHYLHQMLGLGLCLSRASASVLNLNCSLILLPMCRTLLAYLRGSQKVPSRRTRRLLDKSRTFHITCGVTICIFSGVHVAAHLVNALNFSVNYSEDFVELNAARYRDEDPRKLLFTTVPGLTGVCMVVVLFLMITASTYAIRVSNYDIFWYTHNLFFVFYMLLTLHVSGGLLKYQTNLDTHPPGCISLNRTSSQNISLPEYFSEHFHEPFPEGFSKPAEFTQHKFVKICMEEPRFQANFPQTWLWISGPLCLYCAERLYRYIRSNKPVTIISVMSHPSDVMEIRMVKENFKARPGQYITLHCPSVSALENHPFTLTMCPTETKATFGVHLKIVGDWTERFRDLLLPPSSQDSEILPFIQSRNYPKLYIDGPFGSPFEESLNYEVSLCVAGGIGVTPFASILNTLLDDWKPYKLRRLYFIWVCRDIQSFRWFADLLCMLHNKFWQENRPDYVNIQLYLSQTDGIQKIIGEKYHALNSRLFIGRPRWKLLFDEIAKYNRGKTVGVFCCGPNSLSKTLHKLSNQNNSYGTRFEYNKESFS
Sequence of Streptavidin (Streptomyces avidinii) (P22629 whole entry, looked up): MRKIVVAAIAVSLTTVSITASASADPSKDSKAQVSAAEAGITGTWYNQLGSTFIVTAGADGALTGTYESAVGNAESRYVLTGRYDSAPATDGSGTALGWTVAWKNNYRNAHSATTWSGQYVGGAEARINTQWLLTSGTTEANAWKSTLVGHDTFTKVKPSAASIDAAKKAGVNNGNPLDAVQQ
Sequence of Torsin-1A (Homo sapiens) (O14656 whole entry, looked up): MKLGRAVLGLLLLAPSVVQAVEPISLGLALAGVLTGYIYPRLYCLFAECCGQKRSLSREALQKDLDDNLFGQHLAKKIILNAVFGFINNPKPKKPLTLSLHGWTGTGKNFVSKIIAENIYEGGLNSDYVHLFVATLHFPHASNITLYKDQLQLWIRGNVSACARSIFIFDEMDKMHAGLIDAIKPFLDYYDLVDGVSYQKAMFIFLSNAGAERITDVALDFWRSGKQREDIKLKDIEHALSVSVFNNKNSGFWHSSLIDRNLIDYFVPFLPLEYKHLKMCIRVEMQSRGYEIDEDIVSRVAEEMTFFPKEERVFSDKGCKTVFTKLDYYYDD
Sequence of NADPH oxidase 5 (Homo sapiens) (Q96PH1 whole entry, looked up): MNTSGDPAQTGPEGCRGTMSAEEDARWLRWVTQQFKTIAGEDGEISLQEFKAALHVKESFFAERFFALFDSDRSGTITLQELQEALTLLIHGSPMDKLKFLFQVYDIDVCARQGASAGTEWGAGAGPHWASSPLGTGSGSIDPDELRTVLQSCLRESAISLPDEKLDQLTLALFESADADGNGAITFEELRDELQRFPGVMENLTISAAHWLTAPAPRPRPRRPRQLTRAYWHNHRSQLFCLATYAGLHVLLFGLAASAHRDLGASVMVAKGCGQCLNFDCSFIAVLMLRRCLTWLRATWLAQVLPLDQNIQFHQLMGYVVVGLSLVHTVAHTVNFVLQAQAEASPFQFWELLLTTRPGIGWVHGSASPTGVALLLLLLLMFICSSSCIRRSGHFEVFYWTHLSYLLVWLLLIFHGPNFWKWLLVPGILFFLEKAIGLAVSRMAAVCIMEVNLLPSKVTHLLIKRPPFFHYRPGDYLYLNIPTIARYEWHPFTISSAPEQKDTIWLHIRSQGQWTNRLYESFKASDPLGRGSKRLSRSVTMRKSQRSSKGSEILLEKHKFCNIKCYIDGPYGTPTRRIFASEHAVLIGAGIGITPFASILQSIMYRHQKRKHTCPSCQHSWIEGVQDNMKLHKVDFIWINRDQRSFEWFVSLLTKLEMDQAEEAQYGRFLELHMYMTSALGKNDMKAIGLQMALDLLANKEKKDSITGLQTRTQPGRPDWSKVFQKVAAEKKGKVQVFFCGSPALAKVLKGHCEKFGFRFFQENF

Turning to `CCOC(=O)CCN1C(=O)[C@H]2[C@H]3[C@H](O)[C@H](O)CC(=NNC(=O)OCc4ccc(OC)cc4)[C@H]3CC[C@H]2C1=O`, the composite z-score in experiment [1] is -0.169; in experiment [6], -0.0807; in [7], -0.257; in [8], 0.306; in [9], 0.111; in experiment [10], 0.236. The same compound showed a composite z-score in experiment [12] of -0.0109. For the same compound, the z-score in experiment [2] was -0.401 (inactive); in [3], 0.136 (inactive); in experiment [4], 0.523 (inactive); in experiment [5], -0.139 (inactive); in experiment [11], -0.448 (inactive); in experiment [13], 0.519 (inactive). Also, the z-score in [14] was -0.0212 (inactive); in [15], 0.0927 (inactive); in experiment [16], 0.0103 (inactive); in experiment [17] it was -0.528; in experiment [18] it was 1.67 (inactive); in experiment [19] it was 0.619 (inactive). The same compound showed a z-score in experiment [20] of 0.937.

For `COCC#Cc1ccc([C@@H]2N[C@H](C(=O)O)CC[C@H]2C)cc1`, the composite z-score in [1] is -0.0223; in experiment [6], 0.0402; in [7] it was -0.024; in [8], 0.24; in [9] it was 0.0923; in experiment [10], 0.742. The composite z-score in experiment [12] was -0.194. The z-score in experiment [2] is -1.23 (inactive); in experiment [3] it was -1.73 (inactive); in [4], -0.0755 (inactive); in experiment [5], -1.56 (inactive); in experiment [11] it was -0.0799 (inactive); in [13], -0.398 (inactive). The z-score in [14] was -0.478 (inactive); in [15], -0.571 (inactive); in experiment [16] it was -0.867 (inactive); in experiment [17] it was 2.16; in experiment [18], -2.01 (inactive); in experiment [19], 0.301 (inactive). In addition, the z-score in [20] was determined as 0.723.

As for `CC=CC1=C(CO)[C@H](O)[C@H]2O[C@H]2[C@@H]1O`, the composite z-score in experiment [1] was found to be 0.0984; in [6], 0.162; in experiment [7], 1.37; in [8] it was 0.587; in experiment [9], 0.131; in [10], 0.875. In addition, the composite z-score in experiment [12] was -0.106. For the same compound, the z-score was -0.0795 (inactive) in experiment [2]; -0.549 (inactive) in experiment [3]; -0.525 (inactive) in experiment [4]; 1.26 (inactive) in [5]; -0.412 (inactive) in experiment [11]; -0.312 (inactive) in [13]. Also, the z-score in [14] was 0.367 (inactive); in [15] it was -0.242 (inactive); in experiment [16], 0.172 (inactive); in [17], -0.325; in experiment [18], 0.623 (inactive); in experiment [19], -0.191 (inactive). The compound also yielded a z-score in [20] of 0.109.

Take `CCOC(=O)[C@H](Cc1ccccc1)NC(=O)CCC1CC(OC(=O)NCc2cccc3ccccc23)CC2(CCCC(COC(=O)NCc3ccc4c(c3)OCO4)O2)O1` (stereo not given in full): the composite z-score in [1] is 0.123; in experiment [6] it was -0.0007; in experiment [7], -0.0762; in experiment [8], 0.0755; in [9], -0.497; in [10] it was 0.466. For the same compound, the composite z-score in [12] turned out to be 0.0686. Besides, the z-score in [2] was -0.301 (inactive); in experiment [3], -0.548 (inactive); in experiment [4], -0.0767 (inactive); in experiment [5] it was -0.0564 (inactive); in experiment [11], 1.21 (inactive); in experiment [13], 0.509 (inactive). In addition, the z-score in [14] was -0.255 (inactive); in [15], -0.336 (inactive); in [16], -0.12 (inactive); in experiment [17] it was 0.184; in experiment [18], 0.691 (inactive); in experiment [19], 0.538 (inactive). The compound also had a z-score in experiment [20] of 0.712.

For the compound `COC(=O)[C@H](C)NC(=O)CCC1CC(OC(=O)NCCc2ccc(F)cc2)CC2(CCCC(COC(=O)NCCc3ccccc3OC)O2)O1` (stereo not given in full), the composite z-score in experiment [1] is 0.249; in experiment [6], 0.553; in [7] it was -0.343; in experiment [8] it was 0.284; in experiment [9], 0.519; in [10] it was 0.985. The composite z-score in experiment [12] is -0.103. Further, the z-score is 0.137 (inactive) in [2]; 0.351 (inactive) in [3]; 0.559 (inactive) in [4]; 0.0825 (inactive) in [5]; 0.121 (inactive) in experiment [11]; 6.98 (inactive) in [13]. Further, the z-score in [14] is 0.0923 (inactive); in experiment [15] it was 0.209 (inactive); in experiment [16] it was 0.15 (inactive); in experiment [17], 0.364; in [18] it was 0.577 (inactive); in experiment [19] it was 0.369 (inactive). This compound returned a z-score in experiment [20] of -0.543.

Consider `C[C@H]1CC[C@@H](C(=O)O)N[C@@H]1c1ccc(C#Cc2ccccc2)cc1`, for which the composite z-score was 0.177 in experiment [1]; 2.04 in experiment [6]; -0.0403 in experiment [7]; 0.587 in experiment [8]; 0.439 in [9]; 1.53 in [10]. The same compound showed a composite z-score in experiment [12] of -0.101. Moreover, the z-score was -7 (inactive) in experiment [2]; 0.696 (inactive) in experiment [3]; 0.112 (inactive) in [4]; -1.58 (inactive) in experiment [5]; -0.553 (inactive) in [11]; 0.0311 (inactive) in [13]. Also, the z-score was -0.0838 (inactive) in [14]; 0.26 (inactive) in experiment [15]; -0.267 (inactive) in experiment [16]; -0.895 in experiment [17]; -0.217 (inactive) in [18]; 1.11 (inactive) in experiment [19]. In addition, the z-score in experiment [20] stood at 1.93.

For `C[C@@H](c1ccccc1)N1C(=O)[C@H]2[C@H]3[C@H](O)[C@H](O)CC(=NOCc4ccccc4)[C@@H]3CC[C@H]2C1=O`, the composite z-score in experiment [1] is 0.0765; in experiment [6], 0.665; in experiment [7] it was -0.0762; in [8], -0.407; in experiment [9], -0.325; in experiment [10], -0.742. Moreover, the composite z-score in experiment [12] came to 0.426. In addition, the z-score in [2] is 0.039 (inactive); in experiment [3] it was 1.01 (inactive); in experiment [4] it was 0.242 (inactive); in experiment [5], -0.166 (inactive); in [11] it was -1.42 (inactive); in experiment [13] it was 2.92 (inactive). Also, the z-score in experiment [14] is 0.117 (inactive); in [15], 0.826 (inactive); in experiment [16], 0.479 (inactive); in experiment [17] it was -0.547; in experiment [18], -0.666 (inactive); in experiment [19], 0.115 (inactive). In addition, the z-score in [20] is 0.12.

Take `CCOC(=O)[C@H](CC(C)C)NC(=O)CCC1CC(OC(=O)NCc2ccc3c(c2)OCO3)CC2(CCCC(COC(=O)NCc3ccccc3)O2)O1` (stereo not given in full): the composite z-score in experiment [1] is -0.0368; in experiment [6], 0.324; in experiment [7], 0.0712; in [8], 0.288; in experiment [9], 0.245; in experiment [10], 1.84. This compound also displayed a composite z-score in experiment [12] of 0.0004. Moreover, the z-score in [2] was -0.72 (inactive); in experiment [3], 0.0377 (inactive); in experiment [4] it was -0.437 (inactive); in [5] it was -0.256 (inactive); in experiment [11] it was -0.729 (inactive); in experiment [13] it was 7.67 (inactive). Also, the z-score was 0.795 (inactive) in experiment [14]; -0.626 (inactive) in experiment [15]; 0.297 (inactive) in experiment [16]; -0.251 in experiment [17]; -0.398 (inactive) in experiment [18]; 0.47 (inactive) in experiment [19]. Besides, the z-score in experiment [20] came out at 0.202.
